Experimental data taken from article PMC13494018.

B1: design_613_5efed0bc-64ba-423b-b3f9-a246574e49bb_992_dldesign_0_cycle1_af2pred (protein)
chain: GERVEELRALVEEAARVSPELAALAQEALRLYLRGLALSANPATAARGEAAFAESERLAAEARARLAERLAAAAA
B2: design_614_ef6b398b-10cb-4a07-8087-96dafb4f9c83_786_dldesign_0_cycle1_af2pred (protein)
chain: STEQAAQIALNTAKANYKAAKAAAAAGDLAQAEANVKNLKLLTEAAKYYDPEAGKEVEKYYKEAKEAVEKAKAA
B3: design_614_ef6b398b-10cb-4a07-8087-96dafb4f9c83_149_dldesign_0_cycle1_af2pred (protein)
chain: MEEAEKYLKKAEEIVEKAKEEALKYAKEGDIGAAVETLAKALKEARKLYEKAGKAGDPEEAEKKAKEAEERINQAMAEAARTALEVAN
B4: design_614_ef6b398b-10cb-4a07-8087-96dafb4f9c83_4_dldesign_0_cycle1_af2pred (protein)
chain: AAGDEAANAAIALGQVLGPEVAEETTKAVEYMKSGSEKEKAKEYAEKAVELAEKVGPNSAASLKAILEKAEKLFS
B5: design_613_5efed0bc-64ba-423b-b3f9-a246574e49bb_1183_dldesign_0_cycle1_af2pred (protein)
chain: AEAQKLLEEARKLKEKAFALSPLQVGESLRYASELRKLAEKAAEADPSLAPEAKALAEETSAHVAAKARAGIAAQAA
B6: design_613_5efed0bc-64ba-423b-b3f9-a246574e49bb_1354_dldesign_0_cycle1_af2pred (protein)
chain: GEALKEALRQKALEAANKALALTSQLWTKDPARAQPAIALIIQGLETGDPKYFFEAAEKVAADPEAAGAAKAAGEYMEKANKL
B7: design_613_5efed0bc-64ba-423b-b3f9-a246574e49bb_2052_dldesign_0_cycle1_af2pred (protein)
chain: GGAAAIALAEAVARQAERQAEEAIAIAPERAPEIEELLERARELAKQAVALAKAGDLGAATEHVVKALELVGEIGRIAREAAAA
B8: design_613_5efed0bc-64ba-423b-b3f9-a246574e49bb_1387_dldesign_0_cycle1_af2pred (protein)
chain: AAAAAQAGQLAVQAAQGMIKKAKEILKRMPEVDPEKALASAKGVTDVAQALADQAIASPATAAQGKALKAEAKAVLAEAEKAAA
B9: design_613_5efed0bc-64ba-423b-b3f9-a246574e49bb_2419_dldesign_0_cycle1_af2pred (protein)
chain: ALGQQLVQQAKEKGKELLEIAKKGTAADAGEAAVELARFTSETARQLEQAGLPAAAQQVLAIGQKTLKEISAIGIAKITA
B10: design_614_ef6b398b-10cb-4a07-8087-96dafb4f9c83_741_dldesign_0_cycle1_af2pred (protein)
chain: SELIERAKNLLEAAKVFLTAAQSALAAGQKATAATLAQQAIKYATEAAKLAKEAGDEKLAEEAKKVKEQAEKVLKQAQ
B11: design_613_5efed0bc-64ba-423b-b3f9-a246574e49bb_1285_dldesign_0_cycle1_af2pred (protein)
chain: GLKEELLKEVRKVKKEAEKNAKDLEKLNEYLAKALDIAKKAQEAGDKETIAEATKVANLAAKLALEVAKA
B12: design_614_ef6b398b-10cb-4a07-8087-96dafb4f9c83_591_dldesign_0_cycle1_af2pred (protein)
chain: MTPEEAARAALRSARAALESLKLAVEQGGTLEDVLALGAVAKQSAQAAVELGKQAPEIYEEVKKEAEKIKKEVEKAVAKAKA
B13: design_613_5efed0bc-64ba-423b-b3f9-a246574e49bb_2281_dldesign_0_cycle1_af2pred (protein)
chain: AAAELIAKAKEYQAKALEYVKLAKEAEAAAKAATPEEGAKLNAKADFFNAMALVYAQRAAALLAQVDPALAKAALEKVQKAIA
B14: design_613_5efed0bc-64ba-423b-b3f9-a246574e49bb_1398_dldesign_0_cycle1_af2pred (protein)
chain: MEEVKEEMEKLLEKVKKAVAEDVGKGGEVLVEFVKKGAELAANSTPEAAAYARKKMKEAINIVLEATLAA
B15: design_613_5efed0bc-64ba-423b-b3f9-a246574e49bb_1210_dldesign_0_cycle1_af2pred (protein)
chain: AEKIEKLTKALELLLEALKHKDDIELARELAKKAAELLKEAGAEEAAKYAEAAAKATDKEEMTELLNKAAGKAAKAIIDAQKAAA
B16: design_613_5efed0bc-64ba-423b-b3f9-a246574e49bb_1256_dldesign_0_cycle1_af2pred (protein)
chain: DKAVTSAILRKSLAHARRQLAAATTAEEAEAVAQTAQVLADAAKAAGDAATAAEAAALAAEARAKAAALRAAEEAAA
B17: design_613_5efed0bc-64ba-423b-b3f9-a246574e49bb_1763_dldesign_0_cycle1_af2pred (protein)
chain: LQELIENGETLEALGKSAAAAGFNATAKRLYQDAAEQYKKAAEKAKELGDEELAKEYEAKAKEAEAKAKEY
B18: design_613_5efed0bc-64ba-423b-b3f9-a246574e49bb_1690_dldesign_0_cycle1_af2pred (protein)
chain: AAALEVGRRTLAALERTAEAAIAAARATTPEEAAREMGRARAAAEQARLIGEGVPELAPRAEALAERVAAAAAALEAA
B19: design_613_5efed0bc-64ba-423b-b3f9-a246574e49bb_1308_dldesign_0_cycle1_af2pred (protein)
chain: AAAEKAKEAAKKAEELAKYAEEHKEELTPEELRKIGYELVKQGNTLLQAGGAAQAAAQKAFGYAAEVAELIRE
B20: design_613_5efed0bc-64ba-423b-b3f9-a246574e49bb_1180_dldesign_0_cycle1_af2pred (protein)
chain: AEAEEKKRRAEAHVQAAEVYITAARSAMEAGLTDAALAHAKRAIEHAQKAIELGEPRGKELLAEAEAVLKEVKA
B21: design_614_ef6b398b-10cb-4a07-8087-96dafb4f9c83_652_dldesign_0_cycle1_af2pred (protein)
chain: GAAEEAKKWAKKAEEALKAAQKAADAAGKTPTLQQYVDNAKRAAEKAKETSKDPSKVEQTKGWAKMAELWAQAAKQQAAAVAAA
B22: design_614_ef6b398b-10cb-4a07-8087-96dafb4f9c83_520_dldesign_0_cycle1_af2pred (protein)
chain: AEGKALFEATKKEMEELREKGKAGTPELAKEQAAKILSLGLRTQGVLQTLGHTAEGDAALEYAKEVAEKAREWAKK
B23: design_613_5efed0bc-64ba-423b-b3f9-a246574e49bb_1032_dldesign_0_cycle1_af2pred (protein)
chain: AQAKADELEALGKEAEKKAKEAKNPEAAALYKGAAELMNAMAEAARQTPEFADQLYRMGKASYEALKTEAEKKEAAYKEKE
B24: design_613_5efed0bc-64ba-423b-b3f9-a246574e49bb_2054_dldesign_0_cycle1_af2pred (protein)
chain: FERAARAVEAVIELLRLLAEGNPATAAELRARAEELEAELAKARELAEKEGPEAGKARAEAIAAEGRRLLAEASRTAV
B25: design_613_5efed0bc-64ba-423b-b3f9-a246574e49bb_2086_dldesign_0_cycle1_af2pred (protein)
chain: AEDERRVASMRELAAQLVAIAEANAANPAALAIVRASALAAGRSFAAAASPEAAAEILAIAAATAARIAAIAAAAAAAA
B26: design_613_5efed0bc-64ba-423b-b3f9-a246574e49bb_1837_dldesign_0_cycle1_af2pred (protein)
chain: MTPREKAIAAINAATALAAAAVPAYADTFADLAGIVLTALEAGTGPTAVRVVGQAVVNVLRGAGATAAADAVAALYDEALEAAKAAA
B27: design_613_5efed0bc-64ba-423b-b3f9-a246574e49bb_1441_dldesign_0_cycle1_af2pred (protein)
chain: SEAERLAEEARRVILSGTAEEGAAAAVAAARKALEAGNLEGANLVLYESALAFGEAQRRGTPEDRAILNRGLAEVSRITLELARAA
B28: design_614_ef6b398b-10cb-4a07-8087-96dafb4f9c83_88_dldesign_0_cycle1_af2pred (protein)
chain: GAALEEALRARAEAARRAMVAVSQAYQLDPALGNEYLARLSEAIAAAEKVLAEGKAKTPEAAAKAVKAAAEEIAALAEEIAAAVEALK
B29: design_613_5efed0bc-64ba-423b-b3f9-a246574e49bb_1341_dldesign_0_cycle1_af2pred (protein)
chain: AVAAAGAKGLAAAAKSVAEATIRLAEQVAKEDPSKAEQAKAIAEQAKAAAAAAAKAAEAGDTAAAQAQFQKLVALYQQVLDLAK
B30: design_614_ef6b398b-10cb-4a07-8087-96dafb4f9c83_13_dldesign_0_cycle1_af2pred (protein)
chain: SEAEKQAIEIAIAAVLKAGELAGVPEEAKKVAEKIKKSNAGAALAIASAFLNRAAAAAEAAGDAATAAAIRALRTATTAKILALLRG
B31: design_613_5efed0bc-64ba-423b-b3f9-a246574e49bb_1212_dldesign_0_cycle1_af2pred (protein)
chain: SPVEVALAAAKATVKSAEKANVESAEKLAEVAKDLAEYAAKLGGEEAKKEAEKIKKEAEEAVKKQKERAAAA
B32: design_613_5efed0bc-64ba-423b-b3f9-a246574e49bb_1343_dldesign_0_cycle1_af2pred (protein)
chain: LAEAAERTARAIERNALEAIKTLSPEEAKRAAELAVTMLEGLAIAAPEAAPVARGLAERVRAAEREYTSKKLAE
B33: design_614_ef6b398b-10cb-4a07-8087-96dafb4f9c83_806_dldesign_0_cycle1_af2pred (protein)
chain: AAAQLAAENIALAKAIFEEVRKEALKAIEALKKAKEAASDPELAAKYLEKAKEALKKAEELAAKGSEGIALLARNYVRSLLASTA
B34: design_614_ef6b398b-10cb-4a07-8087-96dafb4f9c83_822_dldesign_0_cycle1_af2pred (protein)
chain: AEEEKRRAIAEAAMRQFKEIAEGAAATALANPAIADGALASVKALGKNLVEGAKAQSPELGKKAAEVAKEAIEKVEKAAKEAKAA
B35: design_613_5efed0bc-64ba-423b-b3f9-a246574e49bb_2155_dldesign_0_cycle1_af2pred (protein)
chain: AAAQAAAVATAAGQALLKQGKKLFEEGKKSGDKKLLEEAAKNFELAATMYAQASAAAGGAADANKKEAEAKLEEAKAAI
B36: design_613_5efed0bc-64ba-423b-b3f9-a246574e49bb_1796_dldesign_0_cycle1_af2pred (protein)
chain: SAANIAAAKAYANMAATLAKQAGNEEAAKKAKEAAKVAADKEKATKLLKEAEELLKKEPAEKAPYTNKALEFIKLAKEALSKL
B37: design_613_5efed0bc-64ba-423b-b3f9-a246574e49bb_898_dldesign_0_cycle1_af2pred (protein)
chain: GEEEERLRREGERIVEEARRLAEEAVAAIKAAAPDVAKATAILIDYLKRIDELVKRAAPYPEAAAEVAELGNRASAQGIRYIMAAA
B38: design_613_5efed0bc-64ba-423b-b3f9-a246574e49bb_1611_dldesign_0_cycle1_af2pred (protein)
chain: DAAAKAKAKEAEAKGKELIAKAKAAAEAGDYDAANAYLQQAIKLGMEMASSGASQAEVDVGAKIVSAVVEAMEYMSAQRRARR

Target: CD276, Q5ZPR3
Sequence (Q5ZPR3 whole entry): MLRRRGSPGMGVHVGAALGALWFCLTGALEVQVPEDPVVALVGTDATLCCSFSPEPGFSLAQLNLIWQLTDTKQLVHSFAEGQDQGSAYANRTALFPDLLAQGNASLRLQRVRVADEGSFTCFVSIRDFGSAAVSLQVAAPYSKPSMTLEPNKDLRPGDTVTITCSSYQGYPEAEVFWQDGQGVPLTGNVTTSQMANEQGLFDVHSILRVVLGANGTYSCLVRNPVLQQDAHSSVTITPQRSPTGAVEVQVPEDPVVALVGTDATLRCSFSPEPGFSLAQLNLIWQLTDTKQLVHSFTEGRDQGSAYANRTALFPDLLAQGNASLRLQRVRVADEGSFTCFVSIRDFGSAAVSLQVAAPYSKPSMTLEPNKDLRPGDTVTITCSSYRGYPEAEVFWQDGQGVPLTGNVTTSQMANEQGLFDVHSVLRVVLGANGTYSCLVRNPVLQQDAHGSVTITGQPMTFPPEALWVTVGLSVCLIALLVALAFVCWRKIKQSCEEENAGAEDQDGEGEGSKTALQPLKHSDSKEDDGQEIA

Binding in a display sort, inactive:
B1 not found
B2 not found
B3 not found
B4 not found
B5 not found
B6 not found
B7 not found
B8 not found
B9 not found
B10 not found
B11 not found
B12 not found
B13 not found
B14 not found
B15 not found
B16 not found
B17 not found
B18 not found
B19 not found
B20 not found
B21 not found
B22 not found
B23 not found
B24 not found
B25 not found
B26 not found
B27 not found
B28 not found
B29 not found
B30 not found
B31 not found
B32 not found
B33 not found
B34 not found
B35 not found
B36 not found
B37 not found
B38 not found
